In PubChem BioAssay AID1745850 (National Center for Advancing Translational Sciences (NCATS), 2022):
Hit rate of the full screen: of about 2,100 compounds, about 260 (12%) were called active. Not shown: some 58% with an inconclusive outcome. The list shows a part of the results. Unmarked numbers belong to inactive results. The call rests on the fitted dose curve; in most records, active means well fitted cell-killing curve with a large enough effect; inconclusive means small, poorly fitted or top-dose-only effect, or effect the other way; inactive means flat fitted curve, though single readings scatter.

Assay: Viability Counterscreen for Confirmatory qHTS for Inhibitors of ATXN expression; further: nearly all actives have a fitted effect of over 50% in size
Conditions: HEK-293 ATXN2-luc cells viability, CellTiter-Fluor, 24 h; activity change, negative = cytotoxicity: at the top concentration
From the text: PI: Daniel Scoles Ph.D. University of Utah School of Medicine, Salt Lake City, Utah MLPCN Grant: NS073009 Spinocerebellar ataxia type 2 (SCA2) is a multisystem neurodegenerative disease caused by a dominantly acting mutation leading to expansion of a polyQ domain in the ataxin-2 protein (ATXN2). SCA2 patients develop progressive ataxia and later lose function in other neuronal systems. Prominent parkinsonian signs develop in some patients. Like many neurodegenerative disorders, no symptomatic or disease-modifying treatments are known. The primary objective of the proposed research is to identify compounds inhibiting ATXN2 expression and to test them for efficacy in SCA2 mouse models. We have developed a cell-based assay paired with an in vivo mouse model using identical luciferase expression constructs. This approach takes advantage of an ATXN2-luciferase transgene, with the luciferase gene flanked by the upstream and downstream portions of the ATXN2 gene. Here we describe a 5-7 dose quantitative high thoroughput screen (qHTS) for compounds lowering ATXN2 expression. We screened the NIH Molecular Libraries Small Molecule Repository (MLSMR) and NCGC's mechanistically annotated (MIPE) and drug repurposing (NPC) collections of compounds for lowering expression of an ATXN2-luciferase reporter in HEK-293 cells. The assay is a multiplexed cell viability assay to ensure target reduction in the absence of cytotoxicity. Secondary qHTS assays included a CMV-luciferase reporter expressed in HEK-293 cells as well as a biochemical assay using recombinant luciferase to detect inhibitors of the reporter enzyme. Compounds that inhibit ATXN2 expression but is not cytotoxic were selected for confirmatory and secondary screens.
PROTOCOL TABLE (as described by Inglese J, Shamu CE and Guy RK. 2007) SEQUENCE No. (e.g., 1, 2, 3, etc.); […] (e.g., Cells, Incubation, Reagent, etc.); VALUE; DESCRIPTION. 1; Cells; 4 uL; white, solid bottom, 1536-well Greiner assay plate. 2; Incubation; 2 hr; 37 degree C in 5% humidified CO2. 3; Compounds; 23 nL; Kalypsis pintool (Wako USA) equipped with a 1536-well pin head. 4; Incubation; 24 hr; 37 degree C in 5% humidified CO2. 5; Reagent; 1 uL; Gly-Phe-7-Amino-4-trifluoromethylcoumarin. 6; Incubation; 30 min; 37 degree C in 5% humidified CO2. 7; Detection; Fluorescence; ViewLux plate reader (PerkinElmer). 8; Reagent; 3 uL; SteadyGlo luciferase solution (Promega). 9; Incubation; 5 min; room temperature. 10; Detection; Luminescence; ViewLux plate reader (PerkinElmer). NOTES (numbers refer to Sequence numbers above) 1. S2 cells expressing ATXN2-luciferase reporter were suspended in phenol-red free DMEM and dispensed in assay plates using a Multidrop Combi dispenser (Thermo Fisher Scientific). Wells containing medium only were plated on each plate, and values were used to normalize (100% inhibition) in the luciferase and CellTiter-Fluor assays. 2. Assay plates were incubated. Evaporation was prevented by covering assay plates with metal lids containing holes to allow gas diffusion. 3. Compounds were added in a dose response manner with the final concentrations of 57, 11.4, 2.28, 0.46, 0.091, 0.018, 0.0037 uM. Vehicle-only plates, with DMSO being pin-transferred to columns 5-48, were inserted uniformly at the beginning and the end of each library to monitor and record any shifts in assay performance. 5. 125 uM Gly-Phe-7-Amino-4-trifluoromethylcoumarin (MP Biomedicals) working concentration was used at a final concentration of 25 uM. 7. To assess cell viability; the assay plates were read using the ViewLux high-throughput CCD imager (PerkinElmer), wherein single end-point fluorescence measurement was acquired (excitation 405/10; emission 540/25 nm). 8. Detection reagent SteadyGlo Luciferase (Promega) was added to the assay plate. 10. Luminescence is then measured on the ViewLux imager equipped with a clear emission filter using a 2 sec exposure. […]
Potency means the concentration at half of the fitted maximal effect.

Structure (SMILES) | activity change, negative = cytotoxicity | Potency
O=c1cc(N2CCN(c3ccccc3)CC2)[nH]c(=O)n1C1CCCCC1 | -26.7% [at 57.5 µM] | –
Nc1cc2c3c(cccc3c1)C(=O)N(CCN1CCCC1)C2=O | – | 22.4 µM (active)
O=c1ccc2ccccc2c2ccccc12 | – | 17.8 µM (active)
CCCOc1ccccc1C1NC(=O)NC(C)=C1C(=O)OCc1ccccc1 (stereo not given) | -14% | –
NC(=S)N1OC[C@@H]2COc3ccc4ccccc4c3[C@@H]21 | -27.5% [at 57.5 µM] | –
O=C(NCCc1ccccc1)c1ccc2nccnc2c1 | -11.9% | –
COCc1cc(CN2CCCC2)c(O)c2ncccc12 | -19.9% | –
Cc1nn2c(NCc3ccccn3)c3c(nc2c1-c1ccccc1)CCC3 | – | 11.2 µM (active)
CC(C)Nc1nc(-c2ccccn2)nc(-c2ccccc2)c1C#N | -20.8% [at 57.5 µM] | –
COc1cc2nc(CN(C)Cc3ccc(SC)cc3)[nH]c(=O)c2cc1OC | -14.4% [at 57.5 µM] | –
CCCC(=O)N1CCCC(c2cc(C(=O)Nc3ccccc3)no2)C1 (stereo not given) | -12.5% [at 57.5 µM] | –
COc1ccc(C(=O)NCC(=O)N/N=C/c2ccc([N+](=O)[O-])s2)cc1OC | – | 22.4 µM (active)
CC(=O)Nc1ccc(Nc2c3ccccc3nc3ccccc23)cc1 | – | 17.8 µM (active)
CCOC(=O)c1c(NC(=O)COC(=O)Cn2cnc3ccccc32)sc(C)c1C | -16.8% [at 57.5 µM] | –
Cc1nc(-c2cccc(NC(=O)c3cccc(S(=O)(=O)N4CCCC4)c3)c2)cs1 | – | 28.2 µM (active)
Cc1c(N/N=C(\C#N)C(=O)c2ccccc2)c(=O)n(-c2ccccc2)n1C | – | 12.6 µM (active)
O=C(/C=C\c1ccco1)Nc1nc(-c2ccc3ccccc3c2)cs1 | -19.3% | –
COc1ccccc1NC(=O)Nc1nc(CC(=O)N2CCN(c3ccccc3)CC2)cs1 | -22% [at 57.5 µM] | –
Cn1c(=O)c2cc(NC(=O)Nc3cccnc3)ccc2n1Cc1ccc(Cl)cc1 | -14.8% [at 57.5 µM] | –
O=c1c2c(nc3c(-c4cccc(Br)c4)c[nH]n13)CCCC2 | – | 12.6 µM (active)
c1ccc(CN=C(NCc2ccccc2)NCc2ccccc2)cc1 | – | 31.6 µM (active)
CCOc1ccccc1NC(=O)N1CCC(c2nc3ccccc3[nH]2)CC1 | -18.1% | –

Structure (SMILES) | activity change, negative = cytotoxicity | Potency
CC[n+]1c(/C=C/c2c[nH]c3ccccc23)ccc2cc(C)ccc21 | – | 15.8 µM (active)
COc1ccc(C(=O)N/N=C/c2ccc(N(C)c3ccccc3)cc2)cc1 | 8.41% | –
CCN(CC)CCNC(=O)c1ccc(NC(=O)Cc2cccc3ccccc23)cc1 | -22.4% | –
COc1ccc(Cl)cc1S(=O)(=O)N1CCN(C(=O)c2n[nH]c(=O)c3ccccc23)CC1 | -15.9% | –
O=C1/C(=C\c2cc(Cl)c(O)c(Cl)c2)SC(=S)N1Cc1ccccc1 | – | 15.8 µM (active)
Oc1c(C(Nc2nccs2)c2ccc(C(F)(F)F)cc2)ccc2cccnc12 (stereo not given) | – | 15.8 µM (active)
Cc1cccc(NC(c2ccc(C)s2)c2ccc3ccc(C)nc3c2O)n1 (stereo not given) | – | 25.1 µM (active)
COC1=C(c2ccccc2)C(=O)c2ccccc2C1=O | -26.8% | –
OC[C@@H]1CN(Cc2ccc(-c3ccccc3)cc2)C[C@H](n2cnc3c(Nc4ccccc4)ncnc32)O1 | – | 20 µM (active)
Cc1ccc(S(=O)(=O)c2cc3cc(Br)ccc3oc2=O)cc1 | -3.3% [at 57.5 µM] | –
CCC(CC)C(=O)c1c[nH]c(C(=O)NCc2ccccn2)c1 | -5.14% [at 57.5 µM] | –
Cn1nnnc1Sc1ncnc2scc(-c3ccc[nH]3)c12 | – | 12.6 µM (active)
CC(C)C(CCNCc1ccccn1)c1ccc(Cl)cc1 (stereo not given) | -16.9% [at 57.5 µM] | –
COc1ccc(CCNC2=C(Cl)C(=O)N(Cc3ccccc3)C2=O)cc1OC | -4.27% | –
Cc1ccc(Cn2ncc3c(NN)ncnc32)cc1 | -26.4% [at 57.5 µM] | –
COc1cc2c(cc1OC)C(C)N(C(=O)c1cc3c(s1)-c1ccccc1OC3)CC2 (stereo not given) | -24.3% [at 57.5 µM] | –
Cc1ccc(CN2CCC(c3nc4ccc(Cl)cc4[nH]3)CC2)cc1 | -21.1% [at 57.5 µM] | –
CCOC(=O)C1CCN(C(=O)c2c(C)oc3c2C(=O)c2ccccc2C3=O)CC1 | – | 25.1 µM (active)
Cn1c(CCc2nc3ccccc3[nH]2)nnc1SCC#N | -10.6% [at 57.5 µM] | –
CC1(C)Cc2c(c(N3CCOCC3)nc3sc4c(NN)ncnc4c23)CS1 | – | 25.1 µM (active)
Cc1ccc(SCCC(=O)N/N=C/c2ccccc2O)cc1 | -12.1% | –
Cc1cc(C)nc(NNS(=O)(=O)c2ccc(F)c(Cl)c2)n1 | -5.02% | –

Structure (SMILES) | activity change, negative = cytotoxicity | Potency
Cc1cc(SCC(=O)NN)c2cc(Br)ccc2n1 | -20.4% [at 57.5 µM] | –
CN(C)S(=O)(=O)c1cccc(N2C(=O)CC3(CCCCC3)CC2=O)c1 | -6.16% | –
CC1(C)COCN1S(=O)(=O)c1ccc(C(=O)Nc2nnc(-c3ccc(Cl)s3)o2)cc1 | -17.8% | –
CC1(S(=O)(=O)O)CC(=O)c2ccccc2C1=O (stereo not given) | 3.58% [at 57.5 µM] | –
COc1cccc(/C=N/Nc2nc3ccccc3n3cnnc23)c1O | -9.86% | –
COCC(C)n1c(C)cc(C(=O)COC(=O)c2cccn2C)c1C (stereo not given) | 4.04% | –
COc1cc(Nc2ncc3c(n2)CCN(C(=O)Nc2ccc(C(C)C)cc2)C3)cc(OC)c1OC | -27.8% | –
FC(F)(F)c1cc(-c2ccccn2)nc2cc(-c3ccccc3)nn12 | -8.59% [at 57.5 µM] | –
CCOc1ccc(CCNC(=O)c2ccc(OCc3c(C)noc3C)cc2)cc1OCC | -11.7% | –
COc1ccc(Br)cc1C(=O)Nc1ccccc1N1CCN(C(=O)c2ccccc2)CC1 | -13.6% | –
Cc1nonc1C(=O)N/N=C/c1ccc(O)cc1O | -19% | –
CC1(C(=O)NCc2ccco2)CCN1C(=O)C1(c2ccccc2)CC1 (stereo not given) | -2.76% | –
COc1ccc(/C=C/C(=O)Nc2cccc(S(=O)(=O)N3CCCC3)c2)cc1OC | -3.83% | –
CN(CC(=O)Nc1cccc(F)c1)CC(=O)Nc1cccc2ccccc12 | -16.6% [at 57.5 µM] | –
CCC(C)Sc1cc(C(F)(F)F)c(C(=O)Nc2ccc(Cl)cc2)cn1 (stereo not given) | -28.6% | –
O=c1[nH]c(CN2CCN(c3ncccn3)CC2)nc2c(Br)cc(Br)cc12 | -9.08% | –
O=C(Nc1cccc2cccnc12)c1csc(COCCO)n1 | -16.4% [at 57.5 µM] | –
COc1ccc(N2CCN(c3ccnc4cc(Cl)ccc34)CC2)cc1 | -16.3% | –
CCOC(=O)c1c2ccc(OCC(=O)N/N=C/c3ccc(C)cc3)cc2n2ccccc12 | -23% [at 57.5 µM] | –
O=C(Nc1nccs1)c1cccc(N2C(=O)c3cccc4c([N+](=O)[O-])ccc(c34)C2=O)c1 | -18.8% [at 57.5 µM] | –
Cc1nc(SC2CC(=O)N(c3ccccc3)C2=O)n[nH]1 (stereo not given) | -11.3% [at 57.5 µM] | –
